The nature of experiment [1]: Quantitative High-Throughput drug screen in 47 multiple myeloma cell lines against the NCATS MIPE library collection: KMS34_JCRB cell viability assay (AID 1918985). Further: nearly all actives have a fitted effect of over 40% in size. In outline: (§1)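 Readout: median RLU from CellTiter-Glo after 5 min at room temperature. Preceding step was 48 h drug treatment of 500 cells/well at 37 °C, 5% CO2, with DMSO-only and media-only control wells.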

Experiment [2] can be described thus: Quantitative High-Throughput drug screen in 47 multiple myeloma cell lines against the NCATS MIPE library collection: OCIMY7_PLB cell viability assay (AID 1918987). Further: nearly all actives have a fitted effect of over 65% in size. In outline:
as §1

Experiment [3] in a line: Quantitative High-Throughput drug screen in 47 multiple myeloma cell lines against the NCATS MIPE library collection: OCIMY5_PLB cell viability assay (AID 1918988). Further: nearly all actives have a fitted effect of over 65% in size. In outline: as §1
The nature of experiment [4]: Quantitative High-Throughput drug screen in 47 multiple myeloma cell lines against the NCATS MIPE library collection: OPM1_PLB cell viability assay (AID 1918989). Further: nearly all actives have a fitted effect of over 40% in size. Summed up: as §1
The nature of experiment [5]: Quantitative High-Throughput drug screen in 47 multiple myeloma cell lines against the NCATS MIPE library collection: SKMM1_PLB cell viability assay (AID 1919863). Further: nearly all actives have a fitted effect of over 35% in size. The note with it: SKMM1 myeloma viability, CellTiter-Glo ATP, 48 h; viability: stronger effect = lower value. In outline: as §1
On the technique in general: Cellular ATP, detected with luciferase, serves as a proxy for viable cell number.

Experiment [6] in a line: Quantitative High-Throughput drug screen in 47 multiple myeloma cell lines against the NCATS MIPE library collection: U266_ATCC cell viability assay (AID 1919864). Further: nearly all actives have a fitted effect of over 35% in size. In outline: as §1
The nature of experiment [7]: Quantitative High-Throughput drug screen in 47 multiple myeloma cell lines against the NCATS MIPE library collection: XG6_PLB cell viability assay (AID 1919865). Further: nearly all actives have a fitted effect of over 40% in size. In outline:
as §1

Experiment [8] in a line: Quantitative High-Throughput drug screen in 47 multiple myeloma cell lines against the NCATS MIPE library collection: XG1_PLB cell viability assay (AID 1919866). Further: nearly all actives have a fitted effect of over 35% in size. Summed up:
as §1

The nature of experiment [9]: Quantitative High-Throughput drug screen in 47 multiple myeloma cell lines against the NCATS MIPE library collection: VP6_DJ cell viability assay (AID 1919867). Further: nearly all actives have a fitted effect of over 40% in size. In outline: as §1
Experiment [10] can be described thus: Quantitative High-Throughput drug screen in 47 multiple myeloma cell lines against the NCATS MIPE library collection: UTMC2_PLB cell viability assay (AID 1919868). Further: nearly all actives have a fitted effect of over 55% in size. To be noted: CellTiter-Glo ATP luminescence, 48 h; viability (% of DMSO control): at 45.8 µM (top of the series) unless noted. Summed up: as §1
The nature of experiment [11]: Quantitative High-Throughput drug screen in 47 multiple myeloma cell lines against the NCATS MIPE library collection: PE2_PLB cell viability assay (AID 1919869). Further: nearly all actives have a fitted effect of over 35% in size. Summed up:
as §1

Experiment [12] is described as follows: Quantitative High-Throughput drug screen in 47 multiple myeloma cell lines against the NCATS MIPE library collection: PCM6_Riken cell viability assay (AID 1919870). Further: nearly all actives have a fitted effect of over 30% in size. In outline: as §1
Experiment [13] in a line: Quantitative High-Throughput drug screen in 47 multiple myeloma cell lines against the NCATS MIPE library collection: RPMI8226_ATCC cell viability assay (AID 1919871). Further: nearly all actives have a fitted effect of over 30% in size. Summed up:
as §1

Experiment [14] in a line: Quantitative High-Throughput drug screen in 47 multiple myeloma cell lines against the NCATS MIPE library collection: OPM2_DSMZ cell viability assay (AID 1919872). Further: nearly all actives have a fitted effect of over 30% in size. In outline: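 CellTiter-Glo ATP luminescence gave viability after 48 h compound treatment at 37C of 500 multiple myeloma cells per well. Normalisation used DMSO-only wells as 100% and media-only wells as 0% viability; primary qHTS of approved and investigational drugs.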

A short description of experiment [15]: Quantitative High-Throughput drug screen in 47 multiple myeloma cell lines against the NCATS MIPE library collection: KMS11_JCRBsus cell viability assay (AID 1919873). Further: nearly all actives have a fitted effect of over 50% in size. In outline:
as §1

Experiment [16] is described as follows: Quantitative High-Throughput drug screen in 47 multiple myeloma cell lines against the NCATS MIPE library collection: KMS28BM_JCRB cell viability assay (AID 1919874). Further: nearly all actives have a fitted effect of over 35% in size. Summed up:
as §1

The nature of experiment [17]: qHTS for identification of novel therapeutic agents for treatment of microphthalmiaassociated transcription factor (MiT) renal cell carcinoma (RCC) (AID 1963991; calls by dose curve). To be noted: CellTiter-Glo, 48 h; for Potency: active = Z-AUC below -0.8 in all three lines; for z-score: stronger effect = lower value. In outline:
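Three TFE3-fusion RCC lines (UOK109, UOK124, UOK145), 500 cells/well in complete medium, were treated with MIPE 4.0 compounds for 48 hours at 37 C. Viability was by CellTiter-Glo luminescence, normalized to DMSO (100%) and empty wells (0%); curves fitted over 11 concentrations.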
Background: In qHTS, concentration-response curves come from the screen itself.

The nature of experiment [18]: qHTS profiling for inhibitors of Plasmodium falciparum proliferation (AID 504749). Further: nearly all actives have a fitted effect of over 60% in size. To be noted: P. falciparum in erythrocytes, SYBR Green DNA, 72 h. Summed up: (§2)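 Fluorescence of SYBR Green-bound parasite DNA, read at 485/535 nm, served as the growth measure. Infected erythrocytes were cultured with compound 72 h; artemisinin (0.29 uM) and DMSO wells defined the normalization range.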

In experiment [19] the test system is 3D7. Described as above. To be noted: P. falciparum in erythrocytes, SYBR Green DNA, 72 h; series mostly up to 28.7 µM. In outline:
as §2

Experiment [20] in a line: qHTS drug screen for cell cycle checkpoint inhibitors in PARPi-resistant BRCA-mutant ovarian cancer cell lines. (AID 1963452; calls by dose curve). The note with it: PEO1/OlaR viability, CellTiter-Glo luminescence, 96 h; for Z-AUC: stronger effect = lower value. In outline:
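PEO1, PEO4 and PEO1/OlaR ovarian cancer cells, 600 per well, exposed 96 h at 37C to a dilution series. Viability read by CellTiter-Glo luminescence, normalized to DMSO and empty wells; activity summarized as Z-AUC.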

Where [21] appears, read: TFE3-RCC UOK109 viability, measured here: UOK109 Z-AUC.
The mark [22] stands for this setting: TFE3-RCC viability, measured here: UOK124 Z-AUC.
Where [23] appears, read: TFE3-RCC viability, measured here: UOK145 Z-AUC.
Setting [24] is: measured here: PEO1 parental Z-AUC.

These results are taken from PubChem BioAssay (NCATS).

Records with an inconclusive call do not appear. The source made the active and inactive calls. Unless noted, the call rests on the fitted dose curve; in most records, active means well fitted curve in the direction sought with a large enough effect; inconclusive means small, poorly fitted or top-dose-only effect, or another doubt; inactive means no such curve, though single readings can be large; an effect the other way counts as inactive or inconclusive.
Potency means the concentration at half of the fitted maximal effect.

On to `Cc1[nH]c2ccccc2c1CCNCc1ccc(C=CC(=O)NO)cc1`, for which the Potency is 52.6 nM (active) in [1]; 74.3 nM (active) in experiment [2]; 41.8 nM (active) in [3]; 26.4 nM (active) in experiment [4]; 105 nM (active) in [5]; 132 nM (active) in experiment [6]. The Potency in experiment [7] was 148 nM (active); in experiment [8], 105 nM (active); in [9], 18.7 nM (active); in [10], 14.8 nM (active); in [11], 93.5 nM (active); in [12], 66.2 nM (active). In addition, the Potency in [13] was 118 nM (active); in [14], 93.5 nM (active); in experiment [15] it was 66.2 nM (active); in experiment [16] it was 52.6 nM (active); in experiment [17] (TFE3-RCC UOK109 viability), 418 nM (active). Besides, the values for the z-score in experiment [17] (setting [21]), in experiment [17] (setting [22]) and in experiment [17] (setting [23]) were -1.86, -3.24 and -1.46, respectively.
On to `CC[C@H]1CN2CCc3cc(OC)c(OC)cc3[C@H]2C[C@@H]1C[C@@H]1NCCc2cc(OC)c(OC)cc21`, for which the Potency in experiment [1] is 132 nM (active); in experiment [2] it was 526 nM (active); in [3], 187 nM (active); in experiment [4], 235 nM (active); in [5] it was 296 nM (active); in experiment [6], 93.5 nM (active). Also, the Potency was 105 nM (active) in experiment [7]; 148 nM (active) in experiment [8]; 148 nM (active) in [9]; 187 nM (active) in experiment [10]; 296 nM (active) in experiment [11]; 166 nM (active) in experiment [12]. For the same molecule, the Potency in [13] is 148 nM (active); in experiment [14], 418 nM (active); in [15], 166 nM (active); in experiment [16], 235 nM (active); in [17] (TFE3-RCC UOK109 viability), 166 nM (active); in experiment [18] (parasite line A), 316 nM (active). The Potency in experiment [18] (parasite line B) was 282 nM (active); in [19], 224 nM (active). The z-score in [17] (setting [21]) is -1.94; in experiment [17] (setting [22]), -1.32; in [17] (setting [23]), -3.58.
For the molecule `NC(=O)Nc1cc(-c2cccc(F)c2)sc1C(=O)N[C@H]1CCCNC1`, the Potency is 93.5 nM (active) in [1]; 264 nM (active) in [2]; 74.3 nM (active) in experiment [3]; 296 nM (active) in experiment [4]; 7430 nM (active) in [5]; 5900 nM (active) in experiment [6]. In addition, the Potency in experiment [7] is 83.3 nM (active); in experiment [8], 187 nM (active); in experiment [9] it was 166 nM (active); in [10] it was 105 nM (active); in [11], 469 nM (active); in [12] it was 4690 nM (active). Also, the Potency in [14] was 2640 nM (active); in experiment [15] it was 526 nM (active); in experiment [16], 1870 nM (active); in [20] it was 110 nM (active); in experiment [17] (TFE3-RCC UOK109 viability) it was 935 nM (active). For the same molecule, the Z-AUC was -1.9 in experiment [20] (setting [24]) and -1.5 in experiment [20] (measured here: PEO4 Z-AUC). Also, the values for the z-score in experiment [17] (setting [21]), in experiment [17] (setting [22]) and in experiment [17] (setting [23]) were -1.42, -1.69 and -1.85, respectively.
Take `Nc1ccccc1NC(=O)c1ccc(CNC(=O)OCc2cccnc2)cc1`: the Potency in experiment [1] was 935 nM (active); in experiment [2] it was 1660 nM (active); in [3] it was 1320 nM (active); in experiment [4] it was 743 nM (active); in experiment [5], 1320 nM (active); in experiment [6], 5900 nM (active). Besides, the Potency in experiment [7] was 2350 nM (active); in [8] it was 1660 nM (active); in experiment [9], 743 nM (active); in experiment [10], 1320 nM (active); in [11], 1660 nM (active); in [14], 2090 nM (active). Moreover, the Potency in experiment [15] was 1870 nM (active); in experiment [16], 1050 nM (active). Besides, the Z-AUC in experiment [20] was -0.769 (inactive); in [20] (setting [24]), -1.32; in experiment [20] (measured here: PEO4 Z-AUC) it was -1.54.
